# Assay results from the supplement of paper PMC4466140.
# Target: AgAbp1
# Assay: SPOT peptide array binding signal intensity (averaged, normalized) (arbitrary units (background-subtracted, floor 0; scale differs between SH3 domains)); higher = stronger binding of the SH3 domain to the peptide
# Method in brief: (§1)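 To measure binding, SH3 domains from four yeast species were fused to GST, expressed in E. coli BL21(DE3) and purified on glutathione Sepharose. Each domain was incubated at 10 μg/ml overnight at 4°C on cellulose membranes with synthetic 15-mer peptides whose cysteines were replaced by serines. Anti-GST antibody, an HRP anti-mouse secondary and luminol were used for detection, and images were quantified with Genespotter. Reported binding signal is normalized, background-subtracted spot intensity averaged over replicates, in arbitrary units that differ between domains.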
row,Binder,SPOT peptide array binding signal intensity
1,IAPIPMPKPNPTHIS,≤ 0

# Target: AgBbc1
# Assay: as above
# Method in brief: as §1
row,Binder,SPOT peptide array binding signal intensity
1,IAPIPMPKPNPTHIS,≤ 0

# Target: AgBem1-D1
# Assay: as above
# Method in brief: as §1
row,Binder,SPOT peptide array binding signal intensity
1,IAPIPMPKPNPTHIS,7

# Target: AgBzz1-D1
# Assay: as above
# Method in brief: as §1
row,Binder,SPOT peptide array binding signal intensity
1,IAPIPMPKPNPTHIS,≤ 0

# Target: AgBzz1-D2
# Assay: as above
# Method in brief: as §1
row,Binder,SPOT peptide array binding signal intensity
1,IAPIPMPKPNPTHIS,4

# Target: AgCyk3
# Assay: as above
# Method in brief: as §1
row,Binder,SPOT peptide array binding signal intensity
1,IAPIPMPKPNPTHIS,≤ 0

# Target: AgFus1
# Assay: as above
# Method in brief: as §1
row,Binder,SPOT peptide array binding signal intensity
1,IAPIPMPKPNPTHIS,44.5

# Target: AgHof1
# Assay: as above
# Method in brief: as §1
row,Binder,SPOT peptide array binding signal intensity
1,IAPIPMPKPNPTHIS,≤ 0

# Target: AgHse1
# Assay: as above
# Method in brief: as §1
row,Binder,SPOT peptide array binding signal intensity
1,IAPIPMPKPNPTHIS,12

# Target: AgLsb1
# Assay: as above
# Method in brief: as §1
row,Binder,SPOT peptide array binding signal intensity
1,IAPIPMPKPNPTHIS,≤ 0

# Target: AgLsb4
# Assay: as above
# Method in brief: as §1
row,Binder,SPOT peptide array binding signal intensity
1,IAPIPMPKPNPTHIS,≤ 0

# Target: AgMyo5
# Assay: as above
# Method in brief: as §1
row,Binder,SPOT peptide array binding signal intensity
1,IAPIPMPKPNPTHIS,≤ 0

# Target: AgNbp2
# Assay: as above
# Method in brief: as §1
row,Binder,SPOT peptide array binding signal intensity
1,IAPIPMPKPNPTHIS,61.5

# Target: AgRvs167
# Assay: as above
# Method in brief: as §1
row,Binder,SPOT peptide array binding signal intensity
1,IAPIPMPKPNPTHIS,0.333

# Target: AgSho1
# Assay: as above
# Method in brief: as §1
row,Binder,SPOT peptide array binding signal intensity
1,IAPIPMPKPNPTHIS,32

# Target: AgSla1-D1-D2
# Assay: as above
# Method in brief: as §1
row,Binder,SPOT peptide array binding signal intensity
1,IAPIPMPKPNPTHIS,≤ 0

# Target: AgSla1-D3
# Assay: as above
# Method in brief: as §1
row,Binder,SPOT peptide array binding signal intensity
1,IAPIPMPKPNPTHIS,4.5

# Target: CaAbp1-D1
# Assay: as above
# Method in brief: as §1
row,Binder,SPOT peptide array binding signal intensity
1,IAPIPMPKPNPTHIS,≤ 0

# Target: CaAbp1-D2
# Assay: as above
# Method in brief: as §1
row,Binder,SPOT peptide array binding signal intensity
1,IAPIPMPKPNPTHIS,28.5

# Target: CaBbc1
# Assay: as above
# Method in brief: as §1
row,Binder,SPOT peptide array binding signal intensity
1,IAPIPMPKPNPTHIS,≤ 0

# Target: CaBem1-D1
# Assay: as above
# Method in brief: as §1
row,Binder,SPOT peptide array binding signal intensity
1,IAPIPMPKPNPTHIS,48.5

# Target: CaBzz1-D1
# Assay: as above
# Method in brief: as §1
row,Binder,SPOT peptide array binding signal intensity
1,IAPIPMPKPNPTHIS,≤ 0

# Target: CaBzz1-D2
# Assay: as above
# Method in brief: as §1
row,Binder,SPOT peptide array binding signal intensity
1,IAPIPMPKPNPTHIS,9.75

# Target: CaCyk3
# Assay: as above
# Method in brief: as §1
row,Binder,SPOT peptide array binding signal intensity
1,IAPIPMPKPNPTHIS,≤ 0

# Target: CaFus1
# Assay: as above
# Method in brief: as §1
row,Binder,SPOT peptide array binding signal intensity
1,IAPIPMPKPNPTHIS,170

# Target: CaHof1
# Assay: as above
# Method in brief: as §1
row,Binder,SPOT peptide array binding signal intensity
1,IAPIPMPKPNPTHIS,0.5

# Target: CaHse1
# Assay: as above
# Method in brief: as §1
row,Binder,SPOT peptide array binding signal intensity
1,IAPIPMPKPNPTHIS,33.8

# Target: CaLsb1
# Assay: as above
# Method in brief: as §1
row,Binder,SPOT peptide array binding signal intensity
1,IAPIPMPKPNPTHIS,≤ 0

# Target: CaLsb4
# Assay: as above
# Method in brief: as §1
row,Binder,SPOT peptide array binding signal intensity
1,IAPIPMPKPNPTHIS,51

# Target: CaMyo5
# Assay: as above
# Method in brief: as §1
row,Binder,SPOT peptide array binding signal intensity
1,IAPIPMPKPNPTHIS,3

# Target: CaNbp2
# Assay: as above
# Method in brief: as §1
row,Binder,SPOT peptide array binding signal intensity
1,IAPIPMPKPNPTHIS,430

# Target: CaRvs167
# Assay: as above
# Method in brief: as §1
row,Binder,SPOT peptide array binding signal intensity
1,IAPIPMPKPNPTHIS,≤ 0

# Target: CaRvs167-3
# Assay: as above
# Method in brief: as §1
row,Binder,SPOT peptide array binding signal intensity
1,IAPIPMPKPNPTHIS,≤ 0

# Target: CaSho1
# Assay: as above
# Method in brief: as §1
row,Binder,SPOT peptide array binding signal intensity
1,IAPIPMPKPNPTHIS,305

# Target: CaSla1-D1-D2
# Assay: as above
# Method in brief: as §1
row,Binder,SPOT peptide array binding signal intensity
1,IAPIPMPKPNPTHIS,58.5

# Target: CaSla1-D3
# Assay: as above
# Method in brief: as §1
row,Binder,SPOT peptide array binding signal intensity
1,IAPIPMPKPNPTHIS,52.5

# Target: ScAbp1
# Assay: as above
# Method in brief: as §1
row,Binder,SPOT peptide array binding signal intensity
1,IAPIPMPKPNPTHIS,≤ 0
